Only some compounds are listed: those with a hit (about 3.9% of all), similar ones and a draw of the others.
CDK5 p35 inh: inhibitors of human CDK5/p35 kinase. 0.01% of 330,000 active. AID 488839. Recombinant CDK5/p35, ADP-Glo luminescence, 60 min. inhibition, % at 10 µM. Q00535+Q15078;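 active = highest replicate inhibition of at least 50% and at least 75% of replicates reaching 50%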;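 note: plate controls were DMSO neutral control for no effect and GW8510 at 10 µM for full effect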
NSD2 HMT inh: NSD2 (human) methyltransferase inhibition | NSD2 peptide methylation, AlphaScreen, 120 min | inhibition, % at 12.5 µM | 0.54% of 310,000 active; in the data active = inhibition above about 50%
Glyco luc inh: N-linked glycosylation inhibition | 0.23% of 360,000 active | D54 ERlucT glycosylation luciferase reporter, 24 h; percent of 100 nM tunicamycin response | AID 588692 | reporter increase, % at 12.5 µM;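 active = mean luciferase reporter signal, scaled so untreated is 0 and the glycosylation-blocking control 100, at or above a set limit in every replicate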;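 note: luciferase carries N-glycosylation sites so blocking glycosylation raises the light; 0% = median of neutral control wells and 100% = median of 100 nM tunicamycin wells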
SUMO Mot1 rescue: inhibitors of SUMOylation pathway: yeast Mot1-301 growth rescue. 1% of 320,000 active. AID 2716. S. cerevisiae Mot1-301 growth rescue, ATP luminescence, 38.5C; percent above DMSO median, 100 means doubled. growth rescue, % at 18.8 µM;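 active = every valid replicate shows activation above 250% relative to neutral control wells; inactive = the rest, any valid replicate at or below 250%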;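 note: OY570 slx delta 5 strain wells were the positive control but not used for scaling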
Casp6 inh: caspase-6 (human) enzyme inhibition; P55212; purified caspase-6, Z-VEID-R110 cleavage fluorescence; inhibition, % at 12.5 µM; 0.53% of 350,000 active;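 active = mean inhibition across replicates at least about 35%, with every replicate also reaching that limit, limit read from the data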;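 note: 0% = median of neutral control wells and 100% = no fluorescence left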
Target sequence (P55212 24-179 limits assumed): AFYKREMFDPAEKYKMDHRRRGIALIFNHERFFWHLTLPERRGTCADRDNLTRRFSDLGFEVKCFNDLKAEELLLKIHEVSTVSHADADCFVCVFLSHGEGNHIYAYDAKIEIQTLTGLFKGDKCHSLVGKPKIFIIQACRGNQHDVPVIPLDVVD
Target sequence (P55212 194-293 limits assumed): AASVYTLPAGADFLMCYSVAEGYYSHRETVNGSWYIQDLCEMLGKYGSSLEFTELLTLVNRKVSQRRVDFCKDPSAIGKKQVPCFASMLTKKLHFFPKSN
ALR inh: human ALR oxidase inhibition via reduced H2O2; purified ALR, DTT oxidation, H2O2 HRP-luminol luminescence; 3.8% of 290,000 active; inhibition, % (concentration not given with the values); P55789;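 active = mean replicate inhibition above about 79%, with every replicate also reaching it, limit read from the data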
An asterisk follows results filed as active.

Screening CCN1CCN(C(c2cccs2)C(C)NC(=O)c2ccccc2)CC1 (configuration not stated) returned CDK5 p35 inh 0, Glyco luc inh -1, SUMO Mot1 rescue 37, Casp6 inh -4 and ALR inh 7.
Screening Cc1ccc(-c2cnc(SCCNC(=O)c3ccco3)[nH]2)cc1 returned CDK5 p35 inh 1, NSD2 HMT inh 2, Glyco luc inh -1, SUMO Mot1 rescue 2, Casp6 inh 1 and ALR inh 94*.
Screening CN(C)CCNC(=O)c1cccc2[nH]c(-c3ccncc3)nc12 returned CDK5 p35 inh 1, Glyco luc inh 68* and Casp6 inh -5.
CC(=O)Nc1cccc(-c2csc(Nc3ncccn3)n2)c1 was read as NSD2 HMT inh -5 and Casp6 inh 1.
For CN(C)c1ccc(CC2C(=O)Nc3ccccc32)cc1 (configuration not stated) the results were CDK5 p35 inh 1, NSD2 HMT inh 7, Glyco luc inh -3, SUMO Mot1 rescue -14, Casp6 inh 2 and ALR inh 98*.
O=C(CCC1N=C2c3ccccc3N=C(SCc3ccccc3Cl)N2C1=O)NCc1ccco1 (configuration not stated) was read as CDK5 p35 inh 0, NSD2 HMT inh 3, Glyco luc inh -2, SUMO Mot1 rescue -8 and ALR inh 99*.
`O=C1NC(=Nc2ccccc2Cl)S/C1=C\c1cccc([N+](=O)[O-])c1O` gave CDK5 p35 inh -4, NSD2 HMT inh 60*, Glyco luc inh 1, SUMO Mot1 rescue -4, Casp6 inh 39* and ALR inh 60.
`COc1ccc(CC(=O)N2CCN(C(=O)Cc3ccc(OC)cc3)CC2)cc1` gave CDK5 p35 inh 1, NSD2 HMT inh -1, Glyco luc inh -2, SUMO Mot1 rescue 13 and ALR inh 0.
Screening CCCC#Cc1ccc2c(c1)O[C@H](CN(C)Cc1cccnc1)[C@@H](C)CN([C@H](C)CO)S2(=O)=O returned Casp6 inh 0.
For COCC(=O)N1CC2(CN(C(=O)c3ccccn3)C2)c2c(n(C)c3cc(OC)ccc23)[C@H]1CO the results were Casp6 inh 2.
`Cn1c(SCc2cccc([N+](=O)[O-])c2)nc2c(c1=O)SCC2` gave CDK5 p35 inh 0, NSD2 HMT inh 16, Glyco luc inh -7, SUMO Mot1 rescue 14, Casp6 inh -3 and ALR inh 99*.
For O=C(O)c1ccc(COc2c(F)c(F)c(F)c(F)c2F)o1 the results were CDK5 p35 inh 1, NSD2 HMT inh 8, Glyco luc inh 0, SUMO Mot1 rescue 78 and ALR inh 96*.
C[C@H]1CN([C@@H](C)CO)C(=O)Cc2cc(NC(=O)Nc3ccccc3)ccc2O[C@H]1CN(C)C(=O)NC1CCCCC1 was read as Casp6 inh 2.
Screening CCOc1ccccc1N(CC(=O)NCC1CCCO1)C(=O)CCC(=O)Nc1cc(C)on1 (configuration not stated) returned CDK5 p35 inh -1, NSD2 HMT inh -4, Glyco luc inh 1, SUMO Mot1 rescue -20, Casp6 inh -2 and ALR inh -3.
For CCN1CCCc2cc(CN(CCN3CCOCC3)C(=S)Nc3ccc(C)cc3)ccc21 the results were CDK5 p35 inh 0, NSD2 HMT inh 24, Glyco luc inh -3, SUMO Mot1 rescue 201, Casp6 inh -7 and ALR inh 99*.
`Cc1noc(NS(=O)(=O)c2ccc(NC(=O)c3cnc4n(c3=O)CCS4)cc2)c1C` gave CDK5 p35 inh -4, NSD2 HMT inh 6, Glyco luc inh -1, SUMO Mot1 rescue 5 and ALR inh 99*.
O=S(=O)(Nc1ccc(O)c2ccccc12)c1cccs1 was read as CDK5 p35 inh 3, Glyco luc inh 5, SUMO Mot1 rescue -15, Casp6 inh 53* and ALR inh 99*.
